In PubChem BioAssay (NCI) one finds growth inhibition data, which are given here for 7 compounds.

The nature of test [1]: NCI Yeast Anticancer Drug Screen. Data for the rad50 strain (AID 155).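 Also: 0% = growth of vehicle-only cultures of the same strain.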 Particulars: S. cerevisiae rad50 strain growth inhibition, active compounds read high. In short, it runs like this:
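Compounds were tested on a yeast strain with an engineered DNA damage repair alteration; the reported value is growth inhibition normalised to vehicle treatment.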

Test [2] is described as follows: NCI Yeast Anticancer Drug Screen. Data for the mec2-1 strain (AID 157). Particulars: S. cerevisiae mec2-1 strain, active compounds read high. An outline of the steps: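 Readout is yeast growth inhibition, normalised to vehicle-treated controls, in the mec2-1 strain exposed to compound.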
The nature of test [3]: NCI Yeast Anticancer Drug Screen. Data for the sgs1 mgt1 strain (AID 161).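 Also: 0% = growth of cultures given vehicle only.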 The note with it: S. cerevisiae sgs1 mgt1 strain, active compounds read high. An outline of the steps: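 Percent growth inhibition was derived by comparing compound-exposed mutant yeast with vehicle-exposed cultures. The strain carries alterations in DNA damage repair.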
The nature of test [4]: NCI Yeast Anticancer Drug Screen. Data for the cln2 rad14 strain (AID 165).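 Also: 0% = growth equal to vehicle treated cultures.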 Particulars: S. cerevisiae cln2 rad14 strain, active compounds read high. In short, it runs like this:
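Relative to vehicle controls, growth inhibition of compound-treated cln2 rad14 yeast was recorded.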

Test [5] can be described thus: NCI Yeast Anticancer Drug Screen. Data for the bub3 strain (AID 167). The note with it: S. cerevisiae bub3 mutant strain, active compounds read high. In short, it runs like this: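 Growth of a checkpoint-deficient yeast mutant is measured after compound exposure. Values represent inhibition relative to vehicle.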
Test [6] can be described thus: NCI Yeast Anticancer Drug Screen. Data for the mlh1 rad18 strain (AID 175). The note with it: S. cerevisiae mlh1 rad18 strain growth inhibition, active compounds read high. In short, it runs like this: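 Test agents were incubated with a yeast strain of defined genotype (DNA damage repair defect). Inhibition of growth was derived by comparison with vehicle-exposed cultures.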

Where [7] appears, read: at 5.0 µM (retest, dose inferred, filed as 0.5).
Where [8] appears, read: at 50.0 µM (retest, dose inferred, filed as 5.0).

Molecules are shown by their SMILES. The panel holds about 79,000 compounds, 15% with a hit somewhere; the sample as a whole holds those more often. Values without a mark were called inactive. Activity calls are given as the source filed them. Rule as the data show it: active = growth inhibition above about 70%; inactive = the rest.

On to `Cc1cc(O)c(NCCN(C)C)c2c(=O)c3ccccc3sc12`, for which the growth inhibition was 18% in test [1] (setting [7]); 97% (active) in test [1] (setting [8]); 98.5% (active) in test [1] (at 50.0 µM); 7% in test [2] (setting [7]); 97% (active) in test [2] (setting [8]); 99.1% (active) in test [2] (at 50.0 µM). Further, the growth inhibition in test [3] (setting [7]) is 8%; in test [3] (setting [8]), 98% (active); in test [3] (at 50.0 µM), 98.8% (active); in test [4] (setting [7]), 12%; in test [4] (setting [8]), 97% (active); in test [4] (at 50.0 µM), 97.8% (active). Also, the growth inhibition in test [5] (setting [7]) is 6%; in test [5] (setting [8]), 94% (active); in test [5] (at 50.0 µM), 98% (active); in test [6] (setting [7]) it was 5%; in test [6] (setting [8]), 97% (active); in test [6] (at 50.0 µM) it was 98.7% (active).

`O=C(N/C(=C\c1ccc(Br)cc1)c1nc2ccccc2[nH]1)c1ccccc1`: the growth inhibition in test [1] (setting [7]) is 3%; in test [1] (setting [8]) it was 59%; in test [1] (at 50.0 µM) it was 73.4% (active); in test [2] (setting [7]), -17%; in test [2] (setting [8]), 27%; in test [2] (at 50.0 µM), 95.8% (active). Moreover, the growth inhibition is -2% in test [3] (setting [7]); 60% in test [3] (setting [8]); 68% in test [3] (at 50.0 µM); -6% in test [4] (setting [7]); 41% in test [4] (setting [8]); 66.9% in test [4] (at 50.0 µM). In addition, the growth inhibition is 6% in test [5] (setting [7]); 78% (active) in test [5] (setting [8]); 88.4% (active) in test [5] (at 50.0 µM); 2% in test [6] (setting [7]); 21% in test [6] (setting [8]); 96.5% (active) in test [6] (at 50.0 µM).

As to `CC(=O)Oc1ccc(Cl)cc1Cc1cc(Cl)ccc1OC(C)=O`, the growth inhibition is 17% in test [1] (setting [7]); 85% (active) in test [1] (setting [8]); 94.2% (active) in test [1] (at 50.0 µM); -1% in test [2] (setting [7]); 93% (active) in test [2] (setting [8]); 90.7% (active) in test [2] (at 50.0 µM). The growth inhibition was 7% in test [3] (setting [7]); 83% (active) in test [3] (setting [8]); 94.5% (active) in test [3] (at 50.0 µM); -4% in test [4] (setting [7]); 94% (active) in test [4] (setting [8]); 89.2% (active) in test [4] (at 50.0 µM). For the same compound, the growth inhibition is -3% in test [5] (setting [7]); 88% (active) in test [5] (setting [8]); 94.5% (active) in test [5] (at 50.0 µM); 2% in test [6] (setting [7]); 94% (active) in test [6] (setting [8]); 95.2% (active) in test [6] (at 50.0 µM).

Take `Nc1cccc2c(O)cccc12`: the growth inhibition in test [1] (setting [7]) was -1%; in test [1] (setting [8]), 21%; in test [1] (at 50.0 µM) it was 21.6%; in test [2] (setting [7]), 3%; in test [2] (setting [8]) it was 18%; in test [2] (at 50.0 µM) it was 9.3%. Moreover, the growth inhibition in test [3] (setting [7]) was -1%; in test [3] (setting [8]) it was 15%; in test [3] (at 50.0 µM), 20.8%; in test [4] (setting [7]), 2%; in test [4] (setting [8]), 12%; in test [4] (at 50.0 µM) it was 44.2%. The growth inhibition in test [5] (setting [7]) is 2%; in test [5] (setting [8]), 15%; in test [5] (at 50.0 µM), 8.55%; in test [6] (setting [7]), -2%; in test [6] (setting [8]), 28%; in test [6] (at 50.0 µM) it was 50.2%.

On to `CCCCCCCN(CCCCCCC)CC(O)Cc1cc2c(c3ccccc13)CCCC2` (stereo unspecified), for which the growth inhibition in test [1] (setting [7]) was 6%; in test [1] (setting [8]), 97% (active); in test [1] (at 50.0 µM), 98.8% (active); in test [2] (setting [7]), 17%; in test [2] (setting [8]), 98% (active); in test [2] (at 50.0 µM), 94.7% (active). Further, the growth inhibition was 36% in test [3] (setting [7]); 98% (active) in test [3] (setting [8]); 99.5% (active) in test [3] (at 50.0 µM); 4% in test [4] (setting [7]); 97% (active) in test [4] (setting [8]); 98.7% (active) in test [4] (at 50.0 µM). Besides, the growth inhibition in test [5] (setting [7]) is 3%; in test [5] (setting [8]), 96% (active); in test [5] (at 50.0 µM) it was 94.7% (active); in test [6] (setting [7]) it was 24%; in test [6] (setting [8]) it was 97% (active); in test [6] (at 50.0 µM) it was 98% (active).

On to `COc1ccc2c(c1)[n+]([O-])c(C(N)=O)c(N)[n+]2[O-]`, for which the growth inhibition in test [1] (setting [7]) is 23%; in test [1] (setting [8]), 100% (active); in test [1] (at 50.0 µM), 99.4% (active); in test [2] (setting [7]), 14%; in test [2] (setting [8]) it was 100% (active); in test [2] (at 50.0 µM), 99.5% (active). In addition, the growth inhibition was 17% in test [3] (setting [7]); 99% (active) in test [3] (setting [8]); 99.3% (active) in test [3] (at 50.0 µM); 31% in test [4] (setting [7]); 98% (active) in test [4] (setting [8]); 99.1% (active) in test [4] (at 50.0 µM). For the same compound, the growth inhibition in test [5] (setting [7]) was 40%; in test [5] (setting [8]), 99% (active); in test [5] (at 50.0 µM), 98.4% (active); in test [6] (setting [7]), 42%; in test [6] (setting [8]), 99% (active); in test [6] (at 50.0 µM), 99.2% (active).

On to `O=NNc1ccc(Sc2ccc3ccccc3c2)cn1`, for which the growth inhibition is 21% in test [1] (setting [7]); 41% in test [1] (setting [8]); 21.5% in test [1] (at 50.0 µM); 24% in test [2] (setting [7]); 36% in test [2] (setting [8]); 12.2% in test [2] (at 50.0 µM). Moreover, the growth inhibition was 20% in test [3] (setting [7]); 27% in test [3] (setting [8]); 19.1% in test [3] (at 50.0 µM); 32% in test [4] (setting [7]); 43% in test [4] (setting [8]); 24.8% in test [4] (at 50.0 µM). Further, the growth inhibition in test [5] (setting [7]) was 30%; in test [5] (setting [8]), 37%; in test [5] (at 50.0 µM), 35%; in test [6] (setting [7]), 25%; in test [6] (setting [8]) it was 47%; in test [6] (at 50.0 µM), 51.5%.
